Data: the supplement of paper PMC10849652
About 7,900 targets were measured; listed, in parts, are those with a hit and a random draw of the rest. About 0.6% of all pairs of compound and target were hits.

Legend:
Test in all cases: log2 fold change, soluble protein after heating vs DMSO (PISA); higher = thermal stabilisation; K562 cells, 10 uM, 30 min; active = over 0.2 and 3.5 SD of the protein, either way, in both replicates (recomputed)
erlotinib = compound: C#Cc1cccc(Nc2ncnc3cc(OCCOC)c(OCCOC)cc23)c1 [erlotinib]
Procedure, shortened: (§1)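 Soluble protein was defined as the supernatant after 21,000xg for 90 min. It came from K562 cells at 2×10^6 cells/mL given 10 μM compound for 30 min, heated in aliquots for 3 min across 48°C-58°C, pooled, and extracted in PBS with 0.5% NP-40 at 4°C, and was quantified by TMTpro 16plex LC-MS/MS with equalised channel sums. Thermal stability against control samples, from duplicates, is reported as log2 fold change.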

[1] = compound: C/C(=N\NC(=O)C1=CC(=CC=C1)S(=O)(=O)N2CCOCC2)/C3=C(C=CC(=C3)Cl)O
Procedure, shortened: as §1

[2] = compound: C1=CC(=C(C=C1Cl)C2=NC3=NC=CN=C3C(=N2)NC4=CC=NC=C4)F
Procedure, shortened: as §1

[3] = compound: C1=CC(=CC=C1C2=NC3=C(N2)C=C(C=C3)C(=O)N)OC4=CC=C(C=C4)Cl
Procedure, shortened: as §1

[4] = compound: C1=CC2=C(C=CC(=C2)/C=C\3/C(=O)NC(=NCC4=CC=CS4)S3)N=C1
Procedure, shortened: as §1

[5] = compound: C1=CC2=NC=CN=C2C=C1/C=C/3\C(=O)NC(=O)S3
Procedure, shortened: as §1

[6] = compound: C1=CC=C(C=C1)C2=NC(=C(N2)C3=CC=NC=C3)C4=CC(=C(C=C4)Cl)O
Procedure, shortened: as §1

[7] = compound: C1=CC=C2C(=C1)C3=NNC4=CC=CC(=C43)C2=O
Procedure, shortened: as §1

[8] = compound: C1CCN(C1)C(=O)NC2=CC=CC(=C2)NC3=NC=C(C(=N3)NCCC4=CN=CN4)Br
Procedure, shortened: as §1

[9] = compound: C1CN(CCC1(CC2=CC=C(C=C2)Cl)N)C3=NC=NC4=C3C=CN4
Procedure, shortened: as §1

IRAK-1-4 Inhibitor I = compound: C1COCCN1CCN2C3=CC=CC=C3N=C2NC(=O)C4=CC(=CC=C4)[N+](=O)[O-] [IRAK-1-4 Inhibitor I]
Procedure, shortened: as §1

ibrutinib = compound: C=CC(=O)N1CCC[C@@H](n2nc(-c3ccc(Oc4ccccc4)cc3)c3c(N)ncnc32)C1 [ibrutinib]
Procedure, shortened: as §1

[10] = compound: CC(=O)c1cnc2ccc(-c3cc(Cl)c(O)c(Cl)c3)nc2c1N[C@H]1CC[C@H](CN(C)C)CC1
Procedure, shortened: as §1

ralimetinib = compound: CC(C)(C)Cn1c(N)nc2ccc(-c3[nH]c(C(C)(C)C)nc3-c3ccc(F)cc3)nc21 [ralimetinib]
Procedure, shortened: as §1

[11] = compound: CC(C)(O)CC(=O)NCCn1ccc2ncnc(Nc3ccc(Oc4cccc(C(F)(F)F)c4)c(Cl)c3)c21
Procedure, shortened: as §1

[12] = compound: CC(C)C1=C2N=C(C=C(N2N=C1)NCC3=CC=CC=C3)NCCCCCCN
Procedure, shortened: as §1

[13] = compound: CC(C)C[C@@H](C=O)NC(=O)[C@H](CC(C)C)NC(=O)[C@H](CC(C)C)NC(=O)OCc1ccccc1
Procedure, shortened: as §1

pinometostat = compound: CC(C)N(C[C@H]1O[C@@H](n2cnc3c(N)ncnc32)[C@H](O)[C@@H]1O)[C@H]1C[C@@H](CCc2nc3cc(C(C)(C)C)ccc3[nH]2)C1 [pinometostat]
Procedure, shortened: as §1

[14] = compound: CC1=C(C(CC(=O)N1)C2=CC=C(C=C2)C(F)(F)F)C(=O)NC3=C(C=C4C(=C3)C=NN4)F
Procedure, shortened: as §1

[15] = compound: CC1=C(C2=C(C=C1)C(=O)C3=CC=CC=C3N2CCCN)C
Procedure, shortened: as §1

Measured: log2 fold change

MAP4 (UniProt E7EVA0)
inactive: erlotinib 0 | [1] -0.093 | [2] -0.219 | [3] 0.063 | [4] -0.087 | [5] 0.058 | [6] -0.086 | [7] -0.003 | [8] 0.034 | [9] -0.053 | IRAK-1-4 Inhibitor I -0.058 | ibrutinib -0.036 | [10] -0.022 | ralimetinib 0.088 | [11] 0.013 | [12] -0.025 | [13] 0.049 | pinometostat 0.104 | [14] -0.046 | [15] 0.027

MFGE8 (UniProt Q08431)
Sequence of UniProt Q08431 (Q08431 whole entry, looked up): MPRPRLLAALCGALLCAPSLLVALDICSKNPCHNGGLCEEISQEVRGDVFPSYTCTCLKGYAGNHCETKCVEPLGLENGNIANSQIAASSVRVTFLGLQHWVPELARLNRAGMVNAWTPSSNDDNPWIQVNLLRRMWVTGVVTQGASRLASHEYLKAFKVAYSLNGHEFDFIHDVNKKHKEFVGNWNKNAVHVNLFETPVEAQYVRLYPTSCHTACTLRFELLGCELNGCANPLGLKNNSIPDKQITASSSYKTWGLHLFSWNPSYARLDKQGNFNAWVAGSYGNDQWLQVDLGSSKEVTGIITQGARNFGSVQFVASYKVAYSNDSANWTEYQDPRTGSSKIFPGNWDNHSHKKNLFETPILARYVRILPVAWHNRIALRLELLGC
inactive: erlotinib -0.135 | [1] -0.032 | [2] -0.149 | [3] 0.045 | [4] -0.059 | [5] -0.024 | [6] 0.024 | [7] 0.095 | [8] -0.041 | [9] -0.066 | IRAK-1-4 Inhibitor I -0.058 | ibrutinib 0.016 | [10] 0.269 | ralimetinib 0.152 | [11] 0.105 | [12] 0 | [13] 0.191 | pinometostat 0.12 | [14] -0.008 | [15] -0.038

MAP3K7 (UniProt O43318)
Sequence of UniProt O43318 (O43318 whole entry, looked up): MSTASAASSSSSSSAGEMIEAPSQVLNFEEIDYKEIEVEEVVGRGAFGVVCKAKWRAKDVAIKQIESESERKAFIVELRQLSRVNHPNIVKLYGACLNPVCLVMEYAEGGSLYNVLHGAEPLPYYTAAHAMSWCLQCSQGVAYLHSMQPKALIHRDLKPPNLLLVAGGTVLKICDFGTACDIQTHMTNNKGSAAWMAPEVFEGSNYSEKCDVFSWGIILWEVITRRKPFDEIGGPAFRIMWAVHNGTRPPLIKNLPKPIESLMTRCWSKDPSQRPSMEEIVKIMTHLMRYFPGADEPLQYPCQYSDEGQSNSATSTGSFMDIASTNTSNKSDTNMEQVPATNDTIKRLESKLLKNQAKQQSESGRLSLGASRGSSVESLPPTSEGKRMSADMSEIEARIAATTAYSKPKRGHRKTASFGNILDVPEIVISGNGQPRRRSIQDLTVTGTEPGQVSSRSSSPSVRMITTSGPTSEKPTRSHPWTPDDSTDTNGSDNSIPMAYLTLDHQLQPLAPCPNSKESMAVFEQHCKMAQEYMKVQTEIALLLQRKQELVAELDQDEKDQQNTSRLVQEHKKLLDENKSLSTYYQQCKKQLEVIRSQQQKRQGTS
inactive: erlotinib 0.078 | [1] 0.009 | [2] -0.067 | [3] -0.091 | [4] 0.034 | [5] -0.031 | [6] -0.016 | [7] 0.113 | [8] -0.005 | [9] -0.168 | IRAK-1-4 Inhibitor I -0.123 | ibrutinib -0.061 | [10] -0.075 | ralimetinib 0.035 | [11] -0.207 | [12] -0.159 | [13] 0.05 | pinometostat 0.102 | [14] 0.024 | [15] 0.006

KLHDC4 (UniProt Q8TBB5)
Sequence of UniProt Q8TBB5 (Q8TBB5 whole entry, looked up): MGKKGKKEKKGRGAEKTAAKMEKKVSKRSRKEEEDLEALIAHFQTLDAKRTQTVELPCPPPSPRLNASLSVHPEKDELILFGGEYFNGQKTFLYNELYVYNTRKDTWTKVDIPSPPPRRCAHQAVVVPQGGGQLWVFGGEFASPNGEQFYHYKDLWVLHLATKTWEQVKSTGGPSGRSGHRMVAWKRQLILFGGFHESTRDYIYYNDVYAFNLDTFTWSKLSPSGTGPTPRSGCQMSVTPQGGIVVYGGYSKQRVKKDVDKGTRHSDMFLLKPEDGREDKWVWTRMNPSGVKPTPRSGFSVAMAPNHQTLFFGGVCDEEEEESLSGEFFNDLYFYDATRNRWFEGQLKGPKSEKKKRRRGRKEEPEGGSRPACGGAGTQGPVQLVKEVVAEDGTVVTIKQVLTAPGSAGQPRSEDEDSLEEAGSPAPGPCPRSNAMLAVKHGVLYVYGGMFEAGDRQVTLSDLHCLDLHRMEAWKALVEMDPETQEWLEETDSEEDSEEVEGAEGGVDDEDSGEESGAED
inactive: erlotinib -0.066 | [1] -0.075 | [2] -0.174 | [3] -0.013 | [4] 0.077 | [5] -0.123 | [6] -0.081 | [7] 0.07 | [8] -0.113 | [9] 0.119 | IRAK-1-4 Inhibitor I -0.008 | ibrutinib -0.011 | [10] -0.008 | ralimetinib 0.062 | [11] 0.002 | [12] 0.065 | [13] 0.017 | pinometostat 0.199 | [14] -0.123 | [15] 0.159

LMBRD2 (UniProt Q68DH5)
Sequence of UniProt Q68DH5 (Q68DH5 whole entry, looked up): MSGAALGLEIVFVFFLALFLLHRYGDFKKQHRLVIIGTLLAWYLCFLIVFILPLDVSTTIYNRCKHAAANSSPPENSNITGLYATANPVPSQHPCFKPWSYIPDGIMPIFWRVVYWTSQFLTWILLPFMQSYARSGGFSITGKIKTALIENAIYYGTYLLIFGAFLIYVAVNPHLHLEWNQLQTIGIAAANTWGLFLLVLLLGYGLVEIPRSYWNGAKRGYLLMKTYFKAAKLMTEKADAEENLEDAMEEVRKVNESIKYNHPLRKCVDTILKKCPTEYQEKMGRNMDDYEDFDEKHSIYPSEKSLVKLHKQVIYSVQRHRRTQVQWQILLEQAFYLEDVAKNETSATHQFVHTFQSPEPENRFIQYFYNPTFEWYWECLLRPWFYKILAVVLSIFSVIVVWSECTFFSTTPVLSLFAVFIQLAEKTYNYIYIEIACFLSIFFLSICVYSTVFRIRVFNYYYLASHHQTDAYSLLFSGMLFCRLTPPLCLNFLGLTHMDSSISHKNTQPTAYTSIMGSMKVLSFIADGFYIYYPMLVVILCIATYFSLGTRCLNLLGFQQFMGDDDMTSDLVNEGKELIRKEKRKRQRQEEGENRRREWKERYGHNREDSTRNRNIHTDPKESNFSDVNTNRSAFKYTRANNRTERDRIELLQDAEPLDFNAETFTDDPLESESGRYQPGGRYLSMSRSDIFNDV
active: [12] -0.244
inactive: erlotinib 0.015 | [1] -0.007 | [2] 0.097 | [3] 0.011 | [4] 0.022 | [5] 0.038 | [6] 0.016 | [7] -0.118 | [8] -0.073 | [9] 0.1 | IRAK-1-4 Inhibitor I 0.14 | ibrutinib -0.034 | [10] 0.034 | ralimetinib -0.016 | [11] -0.021 | [13] -0.093 | pinometostat 0.037 | [14] -0.007 | [15] 0.012

LTV1 (UniProt Q96GA3)
Sequence of UniProt Q96GA3 (Q96GA3 whole entry, looked up): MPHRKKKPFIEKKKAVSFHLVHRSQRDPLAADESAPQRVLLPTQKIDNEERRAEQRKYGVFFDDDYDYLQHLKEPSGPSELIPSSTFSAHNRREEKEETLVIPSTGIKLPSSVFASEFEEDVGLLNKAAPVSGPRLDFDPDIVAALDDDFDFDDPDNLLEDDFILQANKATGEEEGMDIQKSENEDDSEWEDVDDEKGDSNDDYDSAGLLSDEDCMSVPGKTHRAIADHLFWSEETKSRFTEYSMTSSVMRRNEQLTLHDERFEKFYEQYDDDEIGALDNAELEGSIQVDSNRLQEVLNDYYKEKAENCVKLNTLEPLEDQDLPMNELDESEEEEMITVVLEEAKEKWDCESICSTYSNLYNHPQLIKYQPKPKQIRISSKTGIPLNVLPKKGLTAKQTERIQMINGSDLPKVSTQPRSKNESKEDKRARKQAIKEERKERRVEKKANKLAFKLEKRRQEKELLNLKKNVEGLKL
inactive: erlotinib -0.079 | [1] -0.073 | [2] -0.275 | [3] 0.041 | [4] -0.037 | [5] 0.013 | [6] -0.055 | [7] 0.046 | [8] 0.143 | [9] -0.284 | IRAK-1-4 Inhibitor I -0.101 | ibrutinib -0.009 | [10] 0.224 | ralimetinib 0.134 | [11] 0.001 | [12] -0.233 | [13] 0.104 | pinometostat 0.249 | [14] -0.005
active: [15] -0.726

LMNB2 (UniProt Q03252)
Sequence of UniProt Q03252 (Q03252 whole entry, looked up): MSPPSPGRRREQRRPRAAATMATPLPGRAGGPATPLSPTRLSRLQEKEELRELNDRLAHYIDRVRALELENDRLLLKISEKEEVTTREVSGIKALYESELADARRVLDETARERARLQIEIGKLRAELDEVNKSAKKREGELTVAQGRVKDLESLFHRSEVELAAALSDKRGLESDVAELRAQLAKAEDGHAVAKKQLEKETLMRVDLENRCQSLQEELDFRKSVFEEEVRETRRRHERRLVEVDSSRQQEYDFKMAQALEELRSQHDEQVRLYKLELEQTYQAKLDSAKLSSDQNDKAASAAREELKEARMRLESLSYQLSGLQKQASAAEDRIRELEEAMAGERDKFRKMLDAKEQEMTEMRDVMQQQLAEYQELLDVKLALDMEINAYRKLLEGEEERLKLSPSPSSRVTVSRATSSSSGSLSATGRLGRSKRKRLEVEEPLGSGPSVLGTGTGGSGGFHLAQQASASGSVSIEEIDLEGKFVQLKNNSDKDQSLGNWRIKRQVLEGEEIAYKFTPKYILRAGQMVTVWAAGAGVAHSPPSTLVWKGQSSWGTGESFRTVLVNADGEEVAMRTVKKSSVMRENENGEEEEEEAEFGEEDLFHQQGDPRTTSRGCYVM
active: [10] -0.214
inactive: erlotinib 0.027 | [1] 0.062 | [2] 0.001 | [3] 0.025 | [4] -0.042 | [5] 0.099 | [6] -0.066 | [7] -0.186 | [8] -0.167 | [9] 0.001 | IRAK-1-4 Inhibitor I -0.026 | ibrutinib -0.017 | ralimetinib -0.018 | [11] 0.052 | [12] -0.093 | [13] 0.03 | pinometostat 0.011 | [14] -0.013 | [15] -0.022

LMNB1 (UniProt P20700)
Sequence of UniProt P20700 (P20700 whole entry, looked up): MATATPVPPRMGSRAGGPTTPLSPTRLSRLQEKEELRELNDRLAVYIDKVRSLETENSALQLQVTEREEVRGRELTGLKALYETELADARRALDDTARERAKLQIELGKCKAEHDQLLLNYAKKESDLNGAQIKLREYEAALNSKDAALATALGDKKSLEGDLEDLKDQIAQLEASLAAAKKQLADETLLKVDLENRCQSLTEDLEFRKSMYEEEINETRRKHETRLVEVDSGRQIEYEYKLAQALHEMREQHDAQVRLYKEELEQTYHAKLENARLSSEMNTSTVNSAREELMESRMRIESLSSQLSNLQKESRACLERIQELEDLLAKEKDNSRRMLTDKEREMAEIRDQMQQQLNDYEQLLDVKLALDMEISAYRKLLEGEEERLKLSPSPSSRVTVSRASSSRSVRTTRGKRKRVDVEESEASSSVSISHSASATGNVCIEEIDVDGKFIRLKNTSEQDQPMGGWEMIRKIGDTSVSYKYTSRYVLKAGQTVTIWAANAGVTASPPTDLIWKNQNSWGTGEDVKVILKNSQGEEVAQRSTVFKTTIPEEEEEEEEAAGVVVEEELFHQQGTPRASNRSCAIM
inactive: erlotinib -0.06 | [1] 0.071 | [2] 0.001 | [3] 0.029 | [4] -0.073 | [5] 0.064 | [6] -0.07 | [7] -0.151 | [8] -0.079 | [9] 0.001 | IRAK-1-4 Inhibitor I -0.004 | ibrutinib -0.03 | [10] -0.22 | ralimetinib 0.015 | [11] 0.091 | [12] -0.048 | [13] 0.031 | pinometostat 0.011 | [14] 0.01 | [15] -0.082
